Consider six compounds from PubChem BioAssay.

The target in one experiment is Albumin (Bos taurus) (UniProt P02769). The experiment in a line: compounds binding labelled BSA control protein – biochemical, small-molecule microarray, Alexa647 label, 635/667 nm fluorescence, artefact control for SMM control protein annotation, profiling panel (AID 1118).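 Further: score merges 667 nm emission intensity and signal-to-noise per printed compound spot.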 The conditions noted are these: BSA-A647 binding, fluorescence 635 nm, higher = more signal.
Experiment [1] is described as follows: probe aXIP binding to arrayed compounds – biochemical, NeuroSMM set, 635/667 nm fluorescence, primary screen (AID 1119).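 Further: probe is the protein aXip251-270 applied at 1 µg/mL to compound-printed slides; binding of probe to printed compounds measured as 667 nm fluorescence plus signal to noise.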 The conditions noted are these: small-molecule microarray, higher = more signal, called active from +8 up or from −8 down.
Experiment [2] can be described thus: probe aNOTCH3 binding on compound microarray – biochemical, small-molecule microarray, 635/667 nm fluorescence, primary screen (AID 1120).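 Further: probe is a biotin-tagged antibody raised against NOTCH3 rather than NOTCH3 protein; score merges spot fluorescence near 667 nm with spot signal to noise.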 The conditions noted are these: higher = more signal.
Experiment [3] is described as follows: probe aNOTCH2 binding on compound microarray – biochemical, small-molecule microarray, 635/667 nm fluorescence, primary screen (AID 1121).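 Further: score merges feature fluorescence read at 667 nm with its signal to noise.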 The conditions noted are these: higher = more signal.
Experiment [4] deals with Carbonic anhydrase 2 (Homo sapiens) (UniProt P00918). The experiment in a line: compounds binding carbonic anhydrase 2 – biochemical, small-molecule microarray, Alexa647-labelled CAII, profiling panel (AID 1122). The conditions noted are these: CAII-A647 binding fluorescence, higher = more signal.
A short description of experiment [5]: COS7 lysate on small-molecule microarray, probe aHis, 635 nm (AID 1123).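 Further: z-score combines 667nm fluorescence intensity with signal-to-noise per printed compound spot.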 Conditions: COS7 cell lysate, fluorescence, higher = more signal.
A short description of experiment [6]: probe aLAP1 signal on lysate-treated microarray – cell lysate, small-molecule microarray, COS7 lysate, primary screen (AID 1124).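 Further: lysate comes from COS7 cells expressing LAP1 and is applied at 0.3 µg/mL; score merges spot fluorescence near 667 nm with signal-to-noise over triplicate slides.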 Conditions: probe aLAP1, fluorescence, higher = more signal.
In the next experiment the test system is Sam68 (KHDRBS1). The experiment in a line: compounds binding KHDRBS1 protein – biochemical, small-molecule microarray, 635 nm fluorescence, primary screen (AID 1125).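 Further: score merges 667 nm channel intensity with signal to noise over triplicate slides.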 The conditions noted are these: higher = more signal.
Experiment [7] concerns Chordin-like protein 2 (CHRDL2). The experiment in a line: compounds binding chordin-like 2 – biochemical, small-molecule microarray, 635 nm fluorescence, primary screen (AID 1126).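 Further: printed compound slides probed with Chrdl2 protein at 4 µg/mL for 1 h at 4 C; score merges 667 nm emission intensity with signal to noise over three replicate slides.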 Conditions: fluorescence 635 nm, higher = more signal.
The target in experiment [8] is Concanavalin-A (Canavalia ensiformis) (UniProt P02866). The experiment in a line: compounds binding concanavalin A lectin – biochemical, small-molecule microarray, Alexa647 label, 635 nm, artefact control for SMM control protein annotation, primary screen (AID 1127).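 Further: z combines 667 nm emission intensity with signal-to-noise across three replicate slides.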 The conditions noted are these: ConA-A647 binding fluorescence, higher = more signal.
Experiment [9] is described as follows: compounds binding Alexa647 anti-His antibody – biochemical, small-molecule microarray, 635 nm fluorescence, artefact control for SMM control protein annotation, primary screen (AID 1128).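 Further: score merges feature fluorescence with signal-to-noise for each printed compound spot.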 The conditions noted are these: higher = more signal.
Experiment [10] relates to Human papillomavirus type 1a E7 protein (residues 1-88). The experiment in a line: HPV1a E7 small-molecule binders, primary screen, biochemical, small-molecule microarray, residues 1-88, 635 nm (AID 1129). The conditions noted are these: small-molecule microarray binding, fluorescence 635 nm; higher = more signal.
The target in experiment [11] is Focal adhesion kinase 1 (Homo sapiens) (UniProt Q05397). The experiment in a line: PTK2 protein binding on printed compound slides – biochemical, small-molecule microarray, 635/667 nm fluorescence, BSA, DTT, primary screen (AID 1130).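 Further: composite of spot emission at 667 nm and signal to noise over triplicate slides.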 Conditions: 635 nm fluorescence, higher = more signal.
Experiment [12] deals with Fibrinogen (Alexa647-labelled). The experiment in a line: Alexa647-fibrinogen binding to printed small molecules – biochemical, small-molecule microarray, 635/667 nm fluorescence, artefact control for SMM control-protein annotation, profiling panel (AID 1131).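 Further: z-score merges 667 nm fluorescence with per-spot signal-to-noise over triplicate slides.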 Conditions: fibrinogen-A647 binding fluorescence, higher = more signal.
Experiment [13] deals with Follistatin (Homo sapiens) (UniProt P19883). The experiment in a line: FST protein binding to printed compounds – biochemical, small-molecule microarray, 635/667 nm fluorescence, primary screen (AID 1132). Conditions: 635 nm fluorescence, higher = more signal.
For experiment [14], the target named is Fibroblast growth factor 2 (Homo sapiens) (UniProt P09038). The experiment in a line: basic fibroblast growth factor binding to printed compounds – biochemical, small-molecule microarray, 635/667 nm fluorescence, primary screen (AID 1133). The conditions noted are these: FGF2, fluorescence 635/667, higher = more signal.
Experiment [15] in a line: JC-1 mitochondrial potential readout, lung cancer cells – cell-based, A549, JC-1 fluorescence, basal, 24 h, 100 nL, profiling panel (AID 1138).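 Further: A549 lung adenocarcinoma cells under basal conditions with no added stimulus; test concentration not given here.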 The conditions noted are these: higher = more signal.
Another experiment relates to Lefty1. The experiment in a line: Lefty1 protein binding to printed compounds – biochemical, small-molecule microarray, 635/667 nm fluorescence, primary screen (AID 1139). The conditions noted are these: fluorescence 635/667, higher = more signal.
The test system of experiment [16] is wheat germ agglutinin (Triticum aestivum), Alexa647-labelled. The experiment in a line: Alexa647-WGA lectin binding to printed small molecules – biochemical, small-molecule microarray, 635/667 nm fluorescence, artefact control for SMM control-protein annotation, profiling panel (AID 1140).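 Further: score merges 667 nm feature emission with signal to noise over triplicate slides.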 The conditions noted are these: WGA-A647 binding, 635 nm fluorescence, higher = more signal.

For experiment [17], the target named is Luciferin 4-monooxygenase (Photinus pyralis) (UniProt P08659). The experiment in a line: inhibition of purified Photinus pyralis luciferase – biochemical, luminescence, purified enzyme, 2006 set, primary screen (AID 1141).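 Further: cell-free assay with purified firefly luciferase at 100 ng per well in PBS; test concentration not given here.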 The conditions noted are these: purified firefly luciferase, SteadyGlo luminescence, 30 min; higher = more signal, called active from +8 up or from −8 down.

Activity calls are given as the source filed them.

Fibroblast growth factor 2 (Homo sapiens), sequence (P09038 whole entry, looked up): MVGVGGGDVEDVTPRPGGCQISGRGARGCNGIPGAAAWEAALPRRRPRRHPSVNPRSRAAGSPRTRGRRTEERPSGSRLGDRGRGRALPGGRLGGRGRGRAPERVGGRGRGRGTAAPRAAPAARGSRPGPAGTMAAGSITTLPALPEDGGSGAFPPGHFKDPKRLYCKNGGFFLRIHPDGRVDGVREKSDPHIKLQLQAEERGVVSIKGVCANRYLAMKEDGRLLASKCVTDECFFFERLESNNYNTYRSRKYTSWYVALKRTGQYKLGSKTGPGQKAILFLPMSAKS
Focal adhesion kinase 1 (Homo sapiens), sequence (Q05397 whole entry, looked up): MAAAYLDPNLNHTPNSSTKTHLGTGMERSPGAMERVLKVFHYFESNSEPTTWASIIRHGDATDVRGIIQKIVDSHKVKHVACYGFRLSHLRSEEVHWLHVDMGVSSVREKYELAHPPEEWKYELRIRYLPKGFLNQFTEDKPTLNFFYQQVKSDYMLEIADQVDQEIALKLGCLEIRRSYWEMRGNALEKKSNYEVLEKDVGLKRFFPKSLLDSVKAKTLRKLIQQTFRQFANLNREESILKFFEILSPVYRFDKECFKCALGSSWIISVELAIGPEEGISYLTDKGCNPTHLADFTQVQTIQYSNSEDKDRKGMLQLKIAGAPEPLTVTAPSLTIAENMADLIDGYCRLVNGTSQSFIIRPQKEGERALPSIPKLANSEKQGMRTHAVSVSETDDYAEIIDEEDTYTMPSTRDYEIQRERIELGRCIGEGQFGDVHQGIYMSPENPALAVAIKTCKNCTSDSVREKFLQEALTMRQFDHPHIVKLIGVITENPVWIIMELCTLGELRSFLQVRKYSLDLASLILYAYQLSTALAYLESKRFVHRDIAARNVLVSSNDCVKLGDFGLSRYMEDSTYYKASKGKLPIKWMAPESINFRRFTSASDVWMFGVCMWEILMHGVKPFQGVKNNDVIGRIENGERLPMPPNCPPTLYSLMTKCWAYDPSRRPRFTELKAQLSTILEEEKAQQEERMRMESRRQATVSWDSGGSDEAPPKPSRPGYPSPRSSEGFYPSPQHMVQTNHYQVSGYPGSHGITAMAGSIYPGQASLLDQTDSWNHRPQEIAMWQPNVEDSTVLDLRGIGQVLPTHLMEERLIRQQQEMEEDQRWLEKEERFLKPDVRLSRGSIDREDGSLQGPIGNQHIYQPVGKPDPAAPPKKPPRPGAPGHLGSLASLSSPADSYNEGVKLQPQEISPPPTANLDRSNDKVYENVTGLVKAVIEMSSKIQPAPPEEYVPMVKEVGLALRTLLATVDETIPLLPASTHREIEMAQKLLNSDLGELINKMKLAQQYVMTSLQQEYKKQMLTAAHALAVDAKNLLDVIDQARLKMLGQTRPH
Follistatin (Homo sapiens), sequence (P19883 whole entry, looked up): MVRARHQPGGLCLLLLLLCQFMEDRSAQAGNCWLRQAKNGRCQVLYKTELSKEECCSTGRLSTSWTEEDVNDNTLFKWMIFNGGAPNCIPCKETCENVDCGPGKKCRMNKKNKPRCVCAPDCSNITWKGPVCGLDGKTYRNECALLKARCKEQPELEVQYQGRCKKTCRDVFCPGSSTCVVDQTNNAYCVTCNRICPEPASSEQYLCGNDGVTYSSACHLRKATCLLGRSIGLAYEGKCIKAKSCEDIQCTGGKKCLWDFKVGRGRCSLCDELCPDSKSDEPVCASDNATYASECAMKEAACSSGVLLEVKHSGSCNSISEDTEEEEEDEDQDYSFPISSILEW
Concanavalin-A (Canavalia ensiformis), sequence (P02866 whole entry, looked up): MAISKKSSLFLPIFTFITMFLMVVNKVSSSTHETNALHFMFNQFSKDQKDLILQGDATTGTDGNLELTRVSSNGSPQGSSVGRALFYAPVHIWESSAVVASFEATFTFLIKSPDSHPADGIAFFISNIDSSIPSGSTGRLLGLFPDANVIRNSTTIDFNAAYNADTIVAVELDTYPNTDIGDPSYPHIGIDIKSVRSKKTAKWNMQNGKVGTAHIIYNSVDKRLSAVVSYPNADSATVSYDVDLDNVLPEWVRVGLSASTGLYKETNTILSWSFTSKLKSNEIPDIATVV
Albumin (Bos taurus), sequence (P02769 whole entry, looked up): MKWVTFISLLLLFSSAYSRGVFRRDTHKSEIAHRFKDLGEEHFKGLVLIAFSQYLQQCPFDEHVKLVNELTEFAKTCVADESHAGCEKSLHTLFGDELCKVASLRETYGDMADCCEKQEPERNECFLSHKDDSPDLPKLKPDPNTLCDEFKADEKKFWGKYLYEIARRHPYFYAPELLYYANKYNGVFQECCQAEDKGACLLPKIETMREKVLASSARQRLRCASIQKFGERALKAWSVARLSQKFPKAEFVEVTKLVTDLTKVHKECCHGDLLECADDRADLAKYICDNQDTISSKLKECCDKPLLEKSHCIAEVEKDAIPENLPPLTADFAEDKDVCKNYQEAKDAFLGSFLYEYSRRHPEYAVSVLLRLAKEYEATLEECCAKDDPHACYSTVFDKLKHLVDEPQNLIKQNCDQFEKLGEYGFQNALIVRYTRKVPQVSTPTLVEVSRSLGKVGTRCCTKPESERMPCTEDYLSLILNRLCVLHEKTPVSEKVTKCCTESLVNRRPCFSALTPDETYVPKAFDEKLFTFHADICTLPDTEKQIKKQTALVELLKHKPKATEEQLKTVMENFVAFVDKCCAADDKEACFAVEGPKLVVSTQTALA
Luciferin 4-monooxygenase (Photinus pyralis), sequence (P08659 whole entry, looked up): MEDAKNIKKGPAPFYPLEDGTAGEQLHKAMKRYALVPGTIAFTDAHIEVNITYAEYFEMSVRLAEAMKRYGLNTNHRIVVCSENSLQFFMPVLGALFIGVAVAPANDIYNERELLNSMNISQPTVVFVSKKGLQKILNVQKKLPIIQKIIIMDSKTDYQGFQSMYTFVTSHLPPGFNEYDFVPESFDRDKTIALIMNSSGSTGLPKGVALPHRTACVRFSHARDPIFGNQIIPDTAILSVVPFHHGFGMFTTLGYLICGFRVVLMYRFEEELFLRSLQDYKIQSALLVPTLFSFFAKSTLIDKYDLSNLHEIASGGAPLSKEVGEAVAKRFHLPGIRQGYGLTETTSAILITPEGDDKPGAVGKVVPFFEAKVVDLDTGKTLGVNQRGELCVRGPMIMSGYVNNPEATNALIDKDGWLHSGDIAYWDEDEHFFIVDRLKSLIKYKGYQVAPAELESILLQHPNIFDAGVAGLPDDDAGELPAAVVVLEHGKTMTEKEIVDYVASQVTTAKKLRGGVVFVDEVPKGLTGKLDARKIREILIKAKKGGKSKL

In the case of `[N-]=[N+]=Nc1ccccc1[C@H]1OC(c2ccc(OCCCO)cc2)=N[C@@]1(Cc1ccccc1)C(=O)NCC(O)CO` (stereo not given in full), the composite z-score with Albumin (Bos taurus) is 0.793; in experiment [2], 0.0372; in experiment [3], -0.174; in experiment [4], 0.444; in experiment [5], 3.2; in [6], -0.142. For the same compound, the composite z-score in the experiment on Sam68 (KHDRBS1) was 0.495; in experiment [7], -0.832; in [8], 0.962; in experiment [9], 1.67; in [10] it was 1.21; in experiment [11], 0.0145. For the same compound, the composite z-score is 0.959 in experiment [12]; 1.06 in experiment [13]; -0.551 in experiment [14]; -0.498 in the experiment with Lefty1; 0.966 in experiment [16]. For the same compound, in [1], the composite Z-score is 0.0774 (inactive). Further, the z-score was 0.586 in experiment [15] and -5.02 (inactive) in experiment [17].

For `COC(=O)[C@H](Cc1ccc(O)cc1)N[C@@H](/C=C/C1CC1)[C@H](O)Cc1ccccc1`, the composite z-score with Albumin (Bos taurus) is -0.394; in experiment [2] it was -0.127; in experiment [3], -0.172; in experiment [4], -0.231; in experiment [5], -0.635; in experiment [6] it was -0.125. The composite z-score is 0.0476 with Sam68 (KHDRBS1); 0.202 in experiment [7]; -0.407 in [8]; 0.257 in [9]; -0.506 in experiment [10]; -0.408 in experiment [11]. The composite z-score in experiment [12] was -0.785; in experiment [13], 0.156; in experiment [14] it was 0.0843; in the experiment with Lefty1 it was 0.389; in experiment [16], -0.185. For the same compound, the composite Z-score in experiment [1] is -0.414 (inactive). Also, the results for the z-score in [15] and in experiment [17] were 0.091 and 0.209 (inactive), respectively.

On to `O=C1O[C@@H](c2ccccc2)[C@@H](c2ccccc2)N2[C@@H](c3ccccc3OCCO)[C@]3(C(=O)Nc4ccc(C#CCCO)cc43)[C@@H](C(=O)NC[C@H](O)c3ccccc3)[C@H]12`, for which the composite z-score is 0.366 with Albumin (Bos taurus); 0.307 in experiment [2]; 0.255 in experiment [3]; 0.557 in [4]; 2.25 in [5]; 1.31 in experiment [6]. Besides, the composite z-score with Sam68 (KHDRBS1) was 1.28; in experiment [7] it was 0.454; in [8], 1.12; in experiment [9] it was 1.32; in experiment [10] it was 1.25; in experiment [11], 1.06. In addition, the composite z-score came out at 0.847 in experiment [12]; 1.27 in experiment [13]; 0.835 in experiment [14]; 0.831 with Lefty1; 0.891 in experiment [16]. Besides, the composite Z-score in experiment [1] is 0.45 (inactive). Also, the z-score in experiment [15] is -0.928; in experiment [17], 0.808 (inactive).

Turning to `COC(=O)c1cccc([C@H]2OC(=CC(=O)OC(C)C)C[C@@H](c3cccc(C(=O)OC)c3)O2)c1`, the composite z-score with Albumin (Bos taurus) is 0.937; in experiment [2], 0.455; in [3] it was -0.118; in [4] it was 0.745; in [5], 1.78; in [6], 0.93. For the same compound, the composite z-score in the experiment on Sam68 (KHDRBS1) was 1.29; in [7] it was -0.338; in [8] it was 1.2; in [9] it was 1.51; in experiment [10], 1.24; in [11], 1.09. Besides, the composite z-score in experiment [12] amounted to 1; in experiment [13] it was 1.11; in experiment [14], 0.748; with Lefty1, 0.679; in experiment [16] it was 0.961. Moreover, in experiment [1], the composite Z-score is 0.587 (inactive). Besides, the results for the z-score in experiment [15] and in experiment [17] were -0.562 and -1.74 (inactive), respectively.

On to `COc1cc(CO)cc(I)c1O[C@H]1C=C(C(=O)NCCO)C[C@@H]2O[C@H]12`, for which the composite z-score is -0.39 with Albumin (Bos taurus); -0.0311 in experiment [2]; -0.0596 in experiment [3]; 0.465 in experiment [4]; 1.07 in experiment [5]; 0.0543 in [6]. Also, the composite z-score with Sam68 (KHDRBS1) is 1.3; in experiment [7], 1.36; in experiment [8] it was 1.01; in [9], 0.426; in [10], 1.22; in experiment [11], 0.572. The composite z-score was found to be 0.4 in experiment [12]; 1.52 in [13]; 2.13 in experiment [14]; 1.37 with Lefty1; 0.308 in experiment [16]. Moreover, in [1], the composite Z-score is 1.49 (inactive). In addition, the z-score in [15] is -0.976; in [17] it was 0.847 (inactive).

Regarding `CN(C)CCCCNC(=O)[C@H]1C[C@H]2C(=O)N3CCC[C@H]3C(=O)N2[C@H]1c1cccc(OCCO)c1`, the composite z-score with Albumin (Bos taurus) is -0.115; in [2], 0.234; in experiment [3] it was -0.117; in experiment [4], 0.519; in experiment [5] it was 1.12; in experiment [6], 0.392. Further, the composite z-score with Sam68 (KHDRBS1) was 1.04; in experiment [7], -0.52; in experiment [8] it was 0.794; in experiment [9] it was 1.96; in experiment [10], 0.74; in [11], 1.02. The composite z-score in experiment [12] came to 0.311; in experiment [13], 1.21; in experiment [14], 0.382; with Lefty1 it was 0.365; in [16] it was 1.15. Further, the composite Z-score in experiment [1] is 1.68 (inactive). Also, the z-score in experiment [15] is -0.159; in [17], 0.83 (inactive).
